Screening data (PubChem)
The sample as a whole holds a higher share of hits than the screen did.
Pf Dd2 growth: qHTS Primary assay for Inhibitors of Plasmodium falciparum Dd2 growth in vitro; P. falciparum Dd2 growth, SYBR Green, 72 h; Potency, µM (titrated, usually from 28.9 µM), for inactives: at the highest dose activity, negative = inhibition, most hits filed as inhibitors; 120,000 tested, 4.3% active; AID 1347417, 2020; active = well fitted inhibition curve with a large enough effect;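 note: plate controls were DMSO vehicle for no effect and reference drug for full effect; nearly all actives have a fitted effect of over 65% in size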
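Infected erythrocytes (Dd2, 0.3% parasitemia, 2.5% hematocrit final) are added to compound in RPMI-1640/Albumax II medium, grown 72 h at 37C in low oxygen, then lysed with saponin/Triton-X containing SYBR Green and read by fluorescence.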
Starred values were filed as active, the others as inactive; i = inactive; [ ] = another dose, or the depositor's remark. Potency is the fitted concentration of half-maximal effect.

SMILES | Pf Dd2 growth
O=C(NCc1cccs1)c1ccc2nccn2c1 | 18%[44.1 µM]
COc1ccc(Cl)cc1NC(=O)c1c(NCc2ccc(C)o2)sc2c1CCCCC2 | 14µM*
CCc1cc(N2CCC(N3CCSCC3)CC2)n2nccc2n1 | -21%
COC1CN(C2CCN(C(=O)c3cnccn3)CC2)C12CCOCC2 (centres undefined) | -5%
COCCN1CCC(CN(CC2CCCO2)C(=O)c2cc(Cl)cn2C)CC1 (centres undefined) | i
CC(C)Oc1cccc2c1c(NC(=O)C1CCN(C)C1)nn2Cc1ccccc1 (centres undefined) | 2.2µM*
CCC1=C(C(=O)OC)C(c2ccccc2)N2C(CC(=O)NCCc3cccs3)=CSC2=N1 (centres undefined) | i
COc1ccc(CCC(=O)N2CCC(Cc3nc(-c4ccc(F)cc4)no3)CC2)cc1 | -23%
CC(=O)c1ccc(NC(=O)N[C@@H]2C=C(C(=O)NCCC(N)=O)C[C@@H](O)[C@@H]2O)cc1 | -24%[44.1 µM]
O=C(NCc1ccc(Cl)cc1)c1ccn2cncc2c1 | i
O=C(Nc1ccc2oc(-c3cccnc3)nc2c1)c1cccc(Br)c1 | 54%
CC(=O)Nc1ccc(CN2CCC3(CC2)CC(NC(C)=O)c2ccccc2O3)cc1 (centres undefined) | -8%
Cc1cccc(C(=O)N2[C@@H]3CC[C@H]2CC(NC(=O)c2ccncc2)C3)c1 (some centres undefined) | i
COc1ccc(OC2CCN(C(C)=O)CC2)c(C(=O)N(C)Cc2ccccc2)c1 | 9%
Cc1ccc(S(=O)(=O)NCC2(C)CCOCC2)c(C)c1 | -2%
O=C(Cn1ccn2nc3c(c2c1=O)CCCC3)N1CCc2ccccc21 | i
COc1cc(C2c3c(oc4ccccc4c3=O)C(=O)N2Cc2ccc(C)cc2)ccc1O (centres undefined) | 15%
COc1ccc(-c2cnc3[nH]cc(CC(=O)Nc4ccc(OC)nc4)c3c2)cc1 | 11µM*
O=C(Cn1cccc1-c1nc(-c2ccccc2)no1)Nc1cc(F)cc(F)c1 | 10%
O=C(Nc1ccc(F)c(F)c1)c1cc(S(=O)(=O)N2CCc3ccccc32)ccc1F | 10%
CCN1c2cc(C(=O)NCc3cc(OC)ccc3OC)ccc2C(=O)N2CCCCC21 (centres undefined) | -4%
C=CCNC(=O)[C@@H]1CCCN1[C@@H](C(=O)NC)c1ccccc1F | 20%[44.1 µM]
Cc1ccc(-c2nnc(C3CN(C(=O)c4cccc(Cl)c4)CC34CCOCC4)o2)cc1 (centres undefined) | i
C[C@@H]1CN(Cc2noc(C3CCCC3)n2)CC[C@@]1(O)C1CCC1 | -24%
O=C(CCCc1nc2ccccc2[nH]1)N1CCc2c(nc3cc(-c4ccccc4)[nH]n3c2=O)C1 | 25%[5.79 µM]
SMILES | Pf Dd2 growth
O=C1CCN(C(=O)C2CCN(S(=O)(=O)c3ccccc3)CC2)CCCCCCN1 | 16%
CC(=O)N1CC2(Cc3ccccc31)CN(C(=O)c1ccc(Cl)cc1)C2 | -19%
COc1cccc(CC(=O)Nc2ccc3c(N4CCCCC4)ncnc3c2)c1 | 11µM*
CCn1ccc(C(=O)N2CC(Oc3cccc(-c4nc(C)no4)c3)C2)n1 | -24%[5.79 µM]
O=C(Cc1c[nH]c2ncc(-c3cccnc3)cc12)Nc1ccc(C(F)(F)F)cc1 | -25%[44.1 µM]
COc1ccc(-c2nn(C)c3sc(C(=O)Nc4cccc(F)c4)cc23)cc1OC | 2.5µM*
O=C1NC2(CCN(Cc3ccncc3)C2)Oc2ccccc21 (centres undefined) | 14%[44.1 µM]
Cc1nncn1C1CCN(S(=O)(=O)c2cc(F)cc(F)c2)CC1 | -1%
O=c1[nH]c(C2CCCN(Cc3cccc4ccccc34)C2)nn1-c1ccc(Cl)cc1 (centres undefined) | 11%
O=C(c1ccncc1)N1CCC2(CC1)CN(c1ncccn1)CC2CO (centres undefined) | i
CN(Cc1cccc(C(F)(F)F)c1)C(=O)C(C)(C)C | -1%[44.1 µM]
CNC(=O)Cn1nc(C2CCN(C(=O)c3cccc(F)c3)CC2)c2c1CCOC2 | i[5.79 µM]
CN1CC(=O)N(c2ccccc2)Cc2c(NC3CC3)ncnc21 | 2%
COCC(=O)N1CCc2nc(C)nc(NCc3cc(C)nn3C)c2CC1 | -13%
O=C(C1CC1)N1CCCN(Cc2ccc3c(c2)OCO3)c2ccccc21 | 8.9µM*
COc1cccc(CNC[C@H]2O[C@H](Cc3cc(CN4CCOCC4)on3)CC[C@@H]2O)c1 | i
Cc1noc(C)c1S(=O)(=O)N1CCC(C(=O)Nc2ccc(Br)cc2)CC1 | -12%
COCCn1nnnc1C1CC2(CCOCC2)C(=O)N1Cc1cccnc1 (centres undefined) | -10%
COc1ccc(-c2noc(CN3CCN(c4ccccc4OC)CC3)n2)cc1OC | 11%
O=C(Nc1onc2c1CCCC2)c1ccccc1 | -6%
O=C(O)c1cccc(-c2n[nH]c3c2CC(=O)N(CCOc2ccccc2)C3)c1 | -12%[44.1 µM]
COc1ccc(CN[C@@H]2C=C[C@@H](c3c(C)nn(-c4ccccc4)c3C)C2)cc1 | 6.3µM*
COc1ccc(-n2nc3ccc(NC(=O)c4cccc(OCCC(C)C)c4)cc3n2)cc1 | i
Cc1cccc(NC(c2ccccc2C)c2ccc3ccc(C)nc3c2O)n1 (centres undefined) | 5µM*
Cc1cccc(OCC(=O)NCc2ccc3c(c2)CCN3C(=O)c2ccccc2)c1 | 10µM*
SMILES | Pf Dd2 growth
CN(Cc1ccc(F)cc1)Cc1ccc(-c2ccccc2)cc1 | -11%[44.1 µM]
CCOc1ccc(N(CC)S(=O)(=O)N2CCCC(C(=O)Nc3cc(Cl)ccc3OC)C2)cc1 (centres undefined) | 10µM*
Cc1cccc(N2CCN(C(=O)C3CCCN(S(=O)(=O)c4ccc5c(c4)oc(=O)n5C)C3)CC2)c1C (centres undefined) | 11µM*
COCCN1C(=O)c2ccccc2C(C(=O)Nc2nnc(COC)s2)C12CCCCC2 (centres undefined) | -26%
Cc1ccc(NC(=O)CN2C(=O)CCSc3ccccc32)c(C)c1 | 25%
CN(C)c1ncc2c(n1)C(C)(C(=O)Nc1ccccc1)CCC2 (centres undefined) | 2%[44.1 µM]
N#Cc1ccc(CN2CCCCCCNC(=O)CC2c2ccccc2)cc1 (centres undefined) | i
COC(=O)c1ccc2c(c1)nc1n2[C@@H](CNC(=O)C2CC2)COC1 | 12%[44.1 µM]
COc1cccc(CCC(=O)N2CCc3nn(CC4CC4)c(=O)n3CC2)c1 | i
COc1cccc(C(=O)N2CCC(C(=O)N3CC[C@@](C)(O)[C@@H](O)C3)CC2)c1 | -4%
CCc1nc2c(NC(=O)NCc3ccc(OC)cc3)cccn2n1 | i
Cc1nc(CN2Cc3nc(-c4ccccc4)ccc3OCC2=O)cs1 | -16%[44.1 µM]
Cc1cccc(-c2ocnc2C(=O)N2CCCOCCNC(=O)CC2)c1 | 24%
COc1cccc(CSc2nc(-c3ccccc3OC)nc3c2Cc2c(CO)cnc(C)c2O3)c1 | 5µM*
